According to PubChem BioAssay AID504652 (National Center for Advancing Translational Sciences (NCATS), 2011):
The campaign covered roughly 360,000 compounds. About 11,000 (3.1%) were called active. Rule as the data show it: active = activity change below about -30%; inactive = the rest. What follows is part of a selection rich in actives, with near analogues and random picks from the rest.

The compounds below were run against D(1A) dopamine receptor (Homo sapiens) (UniProt P21728) (assay: Antagonist of Human D 1 Dopamine Receptor: qHTS). Conditions: HEK293 TREx D1 cells, calcium flux, dopamine EC80; at 10 µM; hits give low values.
Procedure, shortened: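 Using tetracycline-induced force-coupled D1 Hek293 cells and a calcium dye, signals were followed for 180 s after compound, then for 180 s after EC80 dopamine, to detect inhibitors.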
% is scaled to controls: 0 for no effect and ±100 for the full control effect.

Sequence of D(1A) dopamine receptor (Homo sapiens) (P21728 whole entry, looked up): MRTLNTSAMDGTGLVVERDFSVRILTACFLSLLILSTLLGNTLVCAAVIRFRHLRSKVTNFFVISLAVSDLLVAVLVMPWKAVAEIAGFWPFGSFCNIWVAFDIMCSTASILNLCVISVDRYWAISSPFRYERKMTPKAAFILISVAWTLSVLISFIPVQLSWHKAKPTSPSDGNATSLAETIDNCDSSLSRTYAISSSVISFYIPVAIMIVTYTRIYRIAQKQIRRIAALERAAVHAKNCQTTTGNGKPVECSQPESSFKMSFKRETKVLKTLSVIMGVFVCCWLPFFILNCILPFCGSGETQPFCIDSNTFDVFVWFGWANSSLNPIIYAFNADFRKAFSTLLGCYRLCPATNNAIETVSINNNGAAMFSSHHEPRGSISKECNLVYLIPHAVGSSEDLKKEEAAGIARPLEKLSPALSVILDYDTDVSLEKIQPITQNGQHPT

Row | Compound | activity change, negative = inhibition
1 | CCOC(=O)c1c(NC(=O)CSc2cn(CCNC(=O)c3cccc(C(F)(F)F)c3)c3ccccc23)sc2c1CCC2 | -11.4% (inactive)
2 | CC(C)CC(NS(=O)(=O)c1ccc2c(c1)oc(=O)n2C)C(=O)NCc1ccccc1Cl (configuration not stated) | 14.8% (inactive)
3 | c1ccc2c(c1)OCC(CNc1ncnc3nc[nH]c13)O2 (configuration not stated) | -86.7% (active)
4 | COc1cccc(C(=O)NC2=NC(c3ccc(N(C)C)cc3)CC(=O)N2)c1 (configuration not stated) | -6.47% (inactive)
5 | O=C(Cc1cccs1)Nc1nnc(SCc2ccc(F)cc2)s1 | -79.5% (active)
6 | CCCCCOC(=O)NCCOC(=O)Nc1ccc(C(=O)OCC)cc1 | -34.7% (active)
7 | CC(C)C12CN3CC(C(C)C)(CN(C1)C3c1ccc(OCc3ccccc3)cc1)C2=O (configuration not stated) | -2.54% (inactive)
8 | COC(=O)C1=CN(c2ccc(F)c(F)c2)C=C(C(=O)OC)C1c1ccc([N+](=O)[O-])cc1 | 13.5% (inactive)
9 | COc1ccc(C(=O)COC(=O)c2ccc([N+](=O)[O-])s2)cc1OC | 3.97% (inactive)
10 | COc1cc(OC)c(OC)cc1/C=C/c1nc2cc3ccccc3cc2c(=O)n1-c1ccc(F)c(Cl)c1 | -0.661% (inactive)
11 | O=C(NCc1ccc(Cl)cc1)c1cc2c(nc3sccn32)s1 | -58.9% (active)
12 | O=C(CN1CCc2cc3c(cc2C1)OCCCO3)Nc1ccccc1 | -19.4% (inactive)
13 | COc1ccc(CCNS(=O)(=O)c2cc(-c3cc(C)no3)ccc2C)cc1OC | 9.26% (inactive)
14 | COc1cccc(CNC(=O)C2CCN(S(=O)(=O)c3ccc4c(ccn4C)c3)CC2)c1 | -13.2% (inactive)
15 | Cc1nc2cc(NC(=O)Nc3cccc(F)c3)ccc2n1C | -4.15% (inactive)
16 | CCOc1ccc(-c2cc3nc(C4CCN(C(=O)OC(C)(C)C)CC4)c(C(=O)Nc4cccc(CC)c4)cn3n2)cc1 | 2.76% (inactive)
17 | COc1ccc(Cn2cc(C(=O)c3ccc(C)cc3)c(=O)c3cc(OC)c(OC)cc32)cc1 | -0.034% (inactive)
18 | O=C(OCc1cc(=O)n2nc(C3CC3)sc2n1)c1ccccc1Cl | -4.47% (inactive)
19 | COc1ccc(C)cc1NC(=O)CCc1c(C)nn(-c2ccc(N3CCOCC3)nn2)c1C | -25.9% (inactive)
20 | Cn1cc(CNC(=O)c2ccc(OC3CCN(Cc4ccccn4)CC3)cc2)cn1 | -41.2% (active)
21 | Cc1oc(-c2ccccc2F)nc1CN1CCC(C(=O)NCCc2ccc(Cl)cc2)CC1 | -10.2% (inactive)

Row | Compound | activity change, negative = inhibition
22 | Cc1cc2c(cc1S(=O)(=O)CCC(=O)Nc1ccc(OC(F)(F)F)cc1)OCC(=O)N2 | -0.986% (inactive)
23 | Cc1cc(NC(=O)Nc2ccc(Cl)cc2)n(-c2ccccc2)n1 | -15.2% (inactive)
24 | Cn1c(=O)c2c(-c3ccccc3Br)n(Cc3ccccc3)cc2n(C)c1=O | -11.3% (inactive)
25 | O=C(c1ccc(F)cc1)n1cc(C(=S)N2CCOCC2)c2ccccc21 | -30.2% (active)
26 | O=C(NC(=O)c1cc(OCC(F)(F)F)ccc1OCC(F)(F)F)Nc1ccccc1 | -35% (active)
27 | CCOC(=O)[C@@H]1[C@H]2COc3cc(OC)ccc3[C@@H]2N2C(=O)N(c3cccc(C)c3)C(=O)[C@@]12C | -0.419% (inactive)
28 | CC(C)Cn1c(-c2ccc(S(=O)(=O)N3CCOCC3)cc2)csc1=Nc1cc(Cl)ccc1Cl | -0.499% (inactive)
29 | Cn1c(=O)nc2n(-c3ccc(Br)cc3)c3cccc(Cl)c3cc-2c1=O | -15.6% (inactive)
30 | CN1CCN(CC(O)COCc2ccc3c(c2)OCO3)CC1 (configuration not stated) | -5.88% (inactive)
31 | COC(=O)c1cc(NC(=O)c2cccnc2)ccc1N1CCOCC1 | 1.15% (inactive)
32 | COc1cc(Br)cc2cc(S(=O)(=O)c3ccccc3)c(=O)oc12 | -1.47% (inactive)
33 | COc1cc(C(=O)Nc2ccc(OCc3cc(=O)n4cc(C)sc4n3)cc2)cc(OC)c1OC | -16.6% (inactive)
34 | CCn1c(=O)cc(OCC(=O)Nc2cc(Cl)c(OC)cc2OC)c2ccccc21 | 1.43% (inactive)
35 | Cc1ccc(C)c(NC(=O)Cn2ccn(-c3ccc(F)cc3)c(=O)c2=O)c1 | -20% (inactive)
36 | CCn1c(=O)c(=O)n(CC)c2cc(N3CCCCC3)c(NC(=O)c3cccc(F)c3)cc21 | 4.44% (inactive)
37 | CCOC(=O)N1CCN(c2c(NCCN3CCN(c4ccccc4F)CC3)c(=O)c2=O)CC1 | -21.9% (inactive)
38 | COc1ccc(CC(=O)Nc2nnc3n2CCS3)cc1OC | 29.1% (inactive)
39 | O=C(OCc1cc(=O)n2ccsc2n1)C1(c2ccc(Cl)cc2)CC1 | 5.81% (inactive)
40 | O=C(Nc1ccccc1)c1nnsc1S(=O)(=O)c1ccc(Cl)cc1 | -31.4% (active)
41 | O=S(=O)(c1ccc(Br)cc1)c1nnn2c1nc(NC1CCCCCC1)c1sccc12 | 4.84% (inactive)
42 | O=C(NCCc1ccccc1)c1ccc2c(c1)N(Cc1ccc(F)cc1)C(=O)c1ccccc1S2(=O)=O | 6.04% (inactive)
